Experimental findings from ChEMBL document CHEMBL3988442, “University of Dundee, Small-Polar-MMV Screening Library” (2021) are described below.

In all, about 67,000 compounds went through this assay and about 300 (0.45%) showed an effect of 50% or more. The entries come from a sample that favours strong results as a whole.

Chain of Polyketide synthase Pks13 (Mycobacterium tuberculosis (strain ATCC 25618 / H37Rv)) (I6X8D2 whole entry): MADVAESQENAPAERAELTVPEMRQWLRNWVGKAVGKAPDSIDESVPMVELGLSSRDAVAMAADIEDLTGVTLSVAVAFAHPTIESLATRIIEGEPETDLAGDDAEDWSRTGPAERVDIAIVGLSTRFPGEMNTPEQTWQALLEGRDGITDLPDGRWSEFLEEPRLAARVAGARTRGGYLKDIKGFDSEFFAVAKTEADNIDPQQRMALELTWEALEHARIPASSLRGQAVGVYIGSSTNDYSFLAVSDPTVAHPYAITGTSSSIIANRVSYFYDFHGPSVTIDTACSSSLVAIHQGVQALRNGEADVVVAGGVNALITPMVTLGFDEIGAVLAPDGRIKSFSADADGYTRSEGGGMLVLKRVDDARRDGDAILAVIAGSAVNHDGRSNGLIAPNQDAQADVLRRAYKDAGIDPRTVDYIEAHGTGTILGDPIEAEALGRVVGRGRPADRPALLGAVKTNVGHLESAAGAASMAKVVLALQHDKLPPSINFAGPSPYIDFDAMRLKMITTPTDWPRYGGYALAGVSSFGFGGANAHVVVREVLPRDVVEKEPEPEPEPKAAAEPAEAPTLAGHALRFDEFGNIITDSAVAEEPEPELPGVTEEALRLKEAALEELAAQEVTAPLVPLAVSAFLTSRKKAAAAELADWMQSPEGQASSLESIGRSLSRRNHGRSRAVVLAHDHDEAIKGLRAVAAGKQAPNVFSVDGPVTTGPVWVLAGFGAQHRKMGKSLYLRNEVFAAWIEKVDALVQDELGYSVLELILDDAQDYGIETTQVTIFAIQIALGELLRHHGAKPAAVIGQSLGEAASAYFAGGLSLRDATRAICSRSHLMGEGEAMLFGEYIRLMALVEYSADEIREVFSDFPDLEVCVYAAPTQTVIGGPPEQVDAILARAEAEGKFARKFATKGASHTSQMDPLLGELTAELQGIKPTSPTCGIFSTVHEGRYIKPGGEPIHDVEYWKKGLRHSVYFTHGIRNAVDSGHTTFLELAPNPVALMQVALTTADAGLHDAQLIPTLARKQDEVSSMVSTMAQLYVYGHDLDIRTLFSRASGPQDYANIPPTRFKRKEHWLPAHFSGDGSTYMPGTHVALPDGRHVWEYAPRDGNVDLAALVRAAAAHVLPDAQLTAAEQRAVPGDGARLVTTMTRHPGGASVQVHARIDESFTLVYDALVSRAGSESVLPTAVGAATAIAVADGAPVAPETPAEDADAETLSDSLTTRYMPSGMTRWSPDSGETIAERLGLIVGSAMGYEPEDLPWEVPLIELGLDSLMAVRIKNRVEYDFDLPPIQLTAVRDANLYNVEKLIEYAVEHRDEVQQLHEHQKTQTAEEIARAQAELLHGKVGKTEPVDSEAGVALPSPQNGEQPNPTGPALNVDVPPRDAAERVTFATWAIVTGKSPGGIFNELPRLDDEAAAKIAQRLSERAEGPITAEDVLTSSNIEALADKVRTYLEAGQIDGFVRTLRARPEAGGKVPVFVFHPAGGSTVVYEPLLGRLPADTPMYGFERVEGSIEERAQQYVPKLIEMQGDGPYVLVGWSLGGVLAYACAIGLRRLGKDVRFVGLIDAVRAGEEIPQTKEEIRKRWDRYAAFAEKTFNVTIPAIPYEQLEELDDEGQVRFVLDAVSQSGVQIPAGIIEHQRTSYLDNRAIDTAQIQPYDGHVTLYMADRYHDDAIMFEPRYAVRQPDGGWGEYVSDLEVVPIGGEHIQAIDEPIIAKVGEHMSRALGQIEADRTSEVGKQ

The experiment has as its target Polyketide synthase Pks13 (Mycobacterium tuberculosis (strain ATCC 25618 / H37Rv)) (UniProt I6X8D2). The experiment in a line: Mycobacterium tuberculosis Polyketide synthase 13 Thioesterase (PKS13). It is filed as functional. Further details: scale not given: in the data most compounds retested in dose-response had high values. Particulars: 30 µM.
Turning to `CN1CCS(=O)(=O)[C@@H]2CCN(C(=O)CC(C)(C)C)CC[C@@H]21`, the Percent Effect is -26%.
As for `OCCCN1CCCC1c1nc(Cc2ccc(F)cc2)no1` (configuration not stated), the figure is 11.8%.
As for `O=C(CC(F)(F)F)N1C[C@H]2CN(CC3CC3)C(=O)[C@H]2C1`, the figure is -30.7%; as for `Cc1ccc(N2CC[C@H]3C[C@H](C(=O)NCc4ccco4)O[C@@H]3C2)cc1`, -20.4%.
Take `COc1ccc(CC(C)Nc2cccc(F)c2)cc1` (configuration not stated): the Percent Effect is 8.52%.
The result for `Cc1nc[nH]c1CN1CCN(C(=O)c2cccs2)[C@H]2CS(=O)(=O)C[C@H]21` reads -7.55%; that for `COc1cccc(CNC[C@@]2(COc3cccnc3)C[C@@H](O)[C@@H](O)C2)c1`, 3.65%; that for `Cc1nc(-c2ccc(Cl)s2)sc1C(=O)NCCS(N)(=O)=O`, 54%.
As to `Fc1cnc(N2C[C@@H](OCC3CCOCC3)[C@H]3OCCC[C@H]32)nc1`, the Percent Effect was -17.1%.
As for `CN(C)c1ccc(CNc2cncc(-n3cccn3)n2)cc1`, the Percent Effect was 27.6%.
As to `CO[C@H]1CCN(Cc2c(C)noc2C)[C@@H]2CN(Cc3ccncc3)C[C@H]12`, the Percent Effect is 13.1%.
Consider `CN(CCc1cccs1)C(=O)Nc1ccc2c(c1)C(=O)N(C)CC2`, for which the Percent Effect is 31.9%.
On to `CCOC(=O)[C@]12CCCN(Cc3nccs3)C[C@H]1CN(CC(C)C)C2`, for which the Percent Effect is -5.86%.
For the molecule `CC(C)(O)CCc1cccc(C(=O)N[C@@H](CO)C(N)=O)c1`, the Percent Effect was 10.3%.
As for `Cc1ccc(C(=O)N2CCC3(CC2)c2ccccc2[C@@H](N)[C@@H]3O)c(=O)[nH]1`, the figure is 70%; as for `Cc1cc(CN2CC[C@H]3C[C@H](C)O[C@@H]3C2)no1`, -27.6%; as for `CN(C)CCN1CCC(CNCc2c[nH]nc2C(C)(C)C)CC1`, -14.5%.
With `CC(=O)N1[C@H](CN(C)C)C[C@@H]2CN(C(=O)c3cccc(F)c3)CC[C@@H]21`, the Percent Effect is -7.05%.
As for `Cc1ccccc1CN1C[C@@H]2OCC(=O)N(CC(N)=O)[C@@H]2C1`, the Percent Effect was -35.3%.
Consider `Cc1cccc(CN2C[C@H](OCc3csc(C)n3)[C@H]3COC[C@H]32)n1`, for which the Percent Effect is -2.96%.
In the case of `O=c1[nH]c(NCCCO)nc2c1C1(CCCC1)Cc1ccccc1-2`, the Percent Effect worked out at 55.4%.
On to `c1ccc(O[C@@H]2CN(Cc3nccs3)[C@@H]3CCCO[C@@H]32)nc1`, for which the Percent Effect was -21.3%.
Turning to `CSCc1ccc(N2CCC(C(O)CC(C)C)CC2)nc1` (configuration not stated), the Percent Effect is 6.3%.
For `Fc1cnc(N2CC[C@@H](N3CCOCC3)[C@@H]2Cc2ccncc2)nc1`, the Percent Effect is -11.8%.
Consider `Cc1cc(C)c2cc(CNC(C)C)c3nn(C)c(=O)n3c2c1`, for which the Percent Effect was found to be 52.3%.
As to `Cn1cc(CN2C[C@@H]3COC[C@]3(CNC(=O)c3ccsc3)C2)cn1`, the Percent Effect was -27.4%.
In the case of `C/C(NC(=O)c1ccco1)=C1/C(=O)C[C@@H]2[C@H]1C2(C)C`, the Percent Effect was determined as 0.624%.
For the molecule `CCNc1ncc(-c2cc(-c3ccn(C)c3)nc(N)c2C#N)cn1`, the Percent Effect was 5.42%.
`CC(C(=O)NCCOc1ccc2c(c1)OCO2)n1cncn1` (configuration not stated): the Percent Effect is -36.9%.
The result for `CC(C)(CO)CNC(=O)c1cc(-c2cc[nH]n2)n2ccccc12` reads 67.2%; that for `Cc1nnc(N2C[C@@H]3CCCO[C@@H]3[C@H](N(C)C)C2)s1`, 26.3%.
Regarding `Cn1cc(CN2C[C@H]3CCC[C@@H](CNc4nccn4C)[C@H]3C2)cn1`, the Percent Effect stood at -23.6%.
The result for `CC(C)[C@H](NC(=O)c1cccc(CCC(C)(C)O)c1)C(N)=O` reads 5.12%.
As to `CCCN1CCN(C(=O)c2cc[nH]n2)[C@H]2CS(=O)(=O)C[C@H]21`, the Percent Effect was -8.12%.
As to `CSc1ncccc1C(=O)N1C[C@H]2CC[C@@H]1CN(c1cnccn1)C2`, the Percent Effect was -2.08%.
The result for `CCCn1c(N2CCCCC2)nc2c(C)nn(C)c2c1=O` reads 14%; that for `Cc1ccc(N2CCO[C@H]3CN(Cc4ccc(F)cc4)C[C@H]32)nn1`, 4.79%.
Regarding `Cc1cnc(N2CCCC(O)C2)nc1-c1ccnn1C` (configuration not stated), the Percent Effect is 5.81%.
As for `O=C(c1ccnnc1)N1C[C@H](Oc2cccnc2)[C@H]2OCCC[C@H]21`, the Percent Effect is -7.04%.
As for `CC(=O)N1CCCN(C(=O)NCc2ccc(-c3ccn[nH]3)cc2)CC1`, the Percent Effect is -4.03%.
On to `CC(C)C(C)N1Cc2cccc(NCC(=O)N(C)C)c2C1` (configuration not stated), for which the Percent Effect turned out to be -6.55%.
The result for `COCc1nc(C(=O)OCC2CCN(c3ccccc3)C2)cs1` (configuration not stated) reads 58.1%.
Regarding `O=C(CC1CCCC1)N1C[C@H](Oc2cccnc2)[C@H]2OCCC[C@H]21`, the Percent Effect was -7.32%.
As to `Cc1oncc1C(=O)N1CC[C@@H]2[C@@H]1CC(=O)N2Cc1cccnc1`, the Percent Effect was determined as 10.2%.
As for `COc1cccc(-c2cc(NCC(=O)O)nc3[nH]ccc23)n1`, the figure is 58.3%; as for `C[C@H]1C[C@@H]2CCN(C(=O)c3cccn3C)C[C@H]2O1`, -23.4%.
Regarding `CCOCC1CCCN(C(=O)NCc2ccc(-c3ccn[nH]3)cc2)C1` (configuration not stated), the Percent Effect was determined as 56.4%.
As to `Cc1nc(-c2ccc(Cl)s2)sc1C(=O)NCCCC(N)=O`, the Percent Effect was 54.9%.
As for `Cc1nc(CNC(=O)NC(C)c2ccc3c(c2)OCCCO3)cs1` (configuration not stated), the Percent Effect was -3.62%.
As for `CCc1nnc(CNc2ccc(CC(=O)N3CCSCC3)cc2)o1`, the Percent Effect is 5.6%.
The result for `NC(=O)c1cc(-n2cc(-c3cccc(C(=O)O)c3)cn2)cs1` reads -18.4%; that for `CCS(=O)(=O)N1C[C@@H](C(=O)NC(C)C)[C@@]2(Cc3ccccc3C(=O)N2)C1`, 9.59%; that for `O=C(c1ccco1)N1CCO[C@@H]2CN(c3ccccn3)CC[C@@H]2C1`, 52.6%.
As for `COc1ccc2[nH]cc(-c3ccnc(N4CCC(C)CC4)n3)c2c1`, the Percent Effect was found to be 71.9%.
The result for `CCC1(C)Cc2ccccc2-c2nc(NCCO)nc(O)c21` (configuration not stated) reads 55.8%; that for `Cc1cccc(CN2C[C@@H]3COC[C@]3(COc3cccnc3)C2)n1`, 8.46%.
With `c1ccc2oc(CN3CCCCC3Cn3cncn3)nc2c1` (configuration not stated), the Percent Effect was determined as -0.333%.
`CCc1nc(C2CCCN2C(=O)c2ncoc2CC)no1` (configuration not stated): the Percent Effect is -6.87%.
Regarding `CSc1ccc2cc(CN(C)CCO)c(=O)[nH]c2c1`, the Percent Effect turned out to be 67%.
For the molecule `O=C(c1ccc(F)cc1)N1C[C@H]2CCC[C@@]2(COCc2ccccn2)C1`, the Percent Effect was -35.6%.
Regarding `CN1CCS(=O)(=O)[C@@H]2CCN(C(=O)c3ccccc3)CC[C@@H]21`, the Percent Effect amounted to -9.08%.
The result for `CC(C)C(=O)N1CC[C@@H]2[C@H](CC1)N(Cc1cccnc1)CCS2(=O)=O` reads -7.83%; that for `CCCN1CCCC1c1nc(Cc2ccc(F)cc2)no1` (configuration not stated), -12.9%.
For `CNC(=O)c1cc2c(nc1NCC1CC1)CCN(c1ccncn1)CC2`, the Percent Effect was -246%.
For the molecule `O[C@]12CCNC[C@H]1CN(c1ccnc3ccccc13)CC2`, the Percent Effect was -11.7%.
On to `CC1(C(=O)NCc2cccnc2Oc2ccc(F)c(F)c2)CCCNC1` (configuration not stated), for which the Percent Effect is 63.7%.
Consider `O=C([C@H]1CC[C@@H]2[C@@H](CCN2C2CCOCC2)O1)N1CCOCC1`, for which the Percent Effect is 5.19%.
With `Cc1cc(C(=O)N2CC[C@H]3[C@H](C[C@@H](CN4CCCC4)N3C)C2)c(C)o1`, the Percent Effect is -16.7%.
As for `CCC1(CC)Cc2ccccc2-c2nc(NCCO)[nH]c(=O)c21`, the figure is -180%.
The result for `CC(C)(C)CCNc1nccc(-c2c[nH][nH]c2=O)n1` reads 22.8%; that for `COc1ccccc1N1CCC(CNS(=O)(=O)c2cccc(C#N)c2)C1` (configuration not stated), 50.9%.
Take `Cc1cccc(CN2C(=O)CC[C@@H]3[C@H]2CCN3C(=O)c2ccsc2)n1`: the Percent Effect was -13.6%.
`Cc1ccc([C@]2(O)CC[C@H]3CN(Cc4cccc(Cl)c4Cl)C[C@H]32)nc1`: the Percent Effect is -77.5%.
Regarding `CNCc1nc(-c2ccc3c(c2)OCO3)c[nH]1`, the Percent Effect was 0.694%.
As for `Cc1csc(CCNCc2cnc3c(c2)c(C)nn3C)n1`, the Percent Effect is -13.2%.
Turning to `CC(C)OCc1ncn2c1CN(Cc1ccc(F)cc1)CCC2`, the Percent Effect was -26.5%.
On to `Cc1nnc(N2C[C@H](OCCCn3cccn3)[C@H]3OCCC[C@H]32)s1`, for which the Percent Effect was -20.4%.
The result for `COc1cccc(CN2CCC3(CCN(c4ncc(F)cn4)CC3)C2)c1` reads 14.4%.
As for `Cc1ccc(-c2cc(C(=O)NCCCc3csc(N)n3)[nH]n2)s1`, the figure is 57.8%; as for `O=C(c1cc2cc(F)ccc2[nH]1)N1CCC(Nc2cccnn2)CC1`, -12.9%.
In the case of `O=C(NC1CCCC1)[C@@H]1CN(Cc2nccs2)C[C@H]2OCC[C@H]21`, the Percent Effect turned out to be -23.6%.
In the case of `Cc1cnc(N2CCCC3(COCCN(c4nccs4)C3)C2)nc1` (configuration not stated), the Percent Effect came to -20.9%.
On to `CCC[C@H]1CN(S(C)(=O)=O)C[C@@H]1NC(=O)COC(C)C`, for which the Percent Effect is -31%.
In the case of `CCS(=O)(=O)NC[C@]12COC[C@H]1CN(Cc1cc(C)on1)C2`, the Percent Effect turned out to be -29.9%.
Regarding `COC(=O)C(C)(C)NC(=O)c1cnc(C(C)(C)C)s1`, the Percent Effect is -10.1%.
Regarding `N#Cc1cccc(N2CCC(CO)(CCOc3ccccc3)CC2)n1`, the Percent Effect was found to be 128%.
As for `CCCN1CCN(C(=O)c2ccc(Cl)cn2)[C@H]2CS(=O)(=O)C[C@H]21`, the figure is 5.71%.
As for `Cc1nnc([C@H]2CCN(CCCc3ccccc3)C2)o1`, the Percent Effect is 8.46%.
In the case of `CC(C)N1[C@H](Cn2cncn2)C[C@@H]2CN(Cc3cccs3)CC[C@@H]21`, the Percent Effect was 2.62%.
For `CNC(=O)N1CCc2cc(C(=O)NCC3CC3)c(NC(C)C)nc2CC1`, the Percent Effect was 51.5%.
Turning to `CCC(O)CN1CCN(C(=O)c2ccc(N(C)C)nn2)CC1` (configuration not stated), the Percent Effect is 5.36%.
On to `Cc1cc(CNC(=O)[C@H]2CCCCN2C(=O)OC(C)(C)C)on1`, for which the Percent Effect is -8.92%.
Consider `NCC1[C@H]2CN(Cc3cccc(Cl)c3)C[C@@H]12` (some centres not stated), for which the Percent Effect is -29.5%.
The result for `CC(C)c1nc2n(n1)CC(NCc1ncc(-c3ccccc3)o1)CC2` (configuration not stated) reads -14.9%; that for `Clc1cccc(-c2noc(CCN3CCN(c4ccncc4)CC3)n2)c1`, -57.2%; that for `O=C(c1ccco1)N1C[C@@H]2CCN(c3cccnc3)C[C@@H]2C1`, 18.9%.
As for `O=C1[C@@H]2CCN(CC3CC3)C[C@@H]2OCCN1c1ccsc1`, the Percent Effect was 2.34%.
`c1ccc2c(c1)CCN(c1ncnc3sc4c(c13)CCNC4)C2`: the Percent Effect is -23.8%.
Turning to `NC(=O)CCSc1n[nH]c(-c2ccc3c(c2)CCC3)n1`, the Percent Effect is -2.85%.
The result for `O=c1c(-c2ccnc(N3CCC[C@H]3CO)n2)cnc2sccn12` reads 47.6%.
Take `Cn1cnc(-c2nc(C(=O)NCC3CCCO3)c3ccccn23)c1` (configuration not stated): the Percent Effect was 5.5%.
Regarding `CCS(=O)(=O)N1CCc2cc(C(=O)NC)c(NCC(C)C)nc2CC1`, the Percent Effect was -68.6%.
For `CC(C)c1cc(N2CCC(N)CC2)n2nccc2n1`, the Percent Effect worked out at 61.4%.
As to `Cc1noc([C@@H]2C[C@H]3OCC[C@H]3N(S(=O)(=O)c3cccnc3)C2)n1`, the Percent Effect worked out at 56.3%.
For `O=C(Nc1cccnc1)[C@@H]1C[C@H]2OCC[C@H]2N(Cc2nccs2)C1`, the Percent Effect is -10.3%.
As for `c1ccc(-c2cc(CN3C[C@@H]4CC[C@H](C3)N(CC3CCC3)C4)on2)cc1`, the Percent Effect came to -48.3%.
As for `CCNS(=O)(=O)c1ccc(C)c(C(=O)N(C)Cc2ccccc2C)c1`, the Percent Effect was -0.166%.
